In PubChem BioAssay (NCI):
“And” between values parts separate entries of the source, which are not always exact repeats. Equal entries are not always repeated. About 83,000 compounds went through this panel and 20% of them were active in at least one assay; those are over-represented in the sample as a whole.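 Cells were grown in 96-well plates and exposed to the test compound at a single concentration for 48 hours; results are reported as percent growth, with values below 10 considered active.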 A number with no mark means an inactive call.

tested on: NCI-H322M lung; assay: NCI-60 one-dose screen, 48 h (100 = growth as untreated, 0 = no growth, -100 = all killed); conditions: 10 µM
Protocol: Growth inhibition of the NCI-H322M human Non-Small Cell Lung tumor cell line is measured as a screen for anti-cancer activity. Cells are grown in 96 well plates and exposed to the test compound for 48 hours. Compounds are tested at a single concentration, which is 10^-5 M for most compounds. The reported endpoint is percent growth (GI% or GIPRCNT), where numbers from 0 - 100% represent growth inhibition, and numbers from -100% - 0 represent cell death. For example, a value of 40 represents 60% growth inhibition. A value of 0 means no net growth occurred over the course of the experiment. A value of -40 indicates 40% of cells at the beginning of the experiment died by the end of the experiment. A value of -100 means all cells are dead at the end of the experiment.
NCI-60 Human Tumor Cell Lines Screen was performed using the standard one-dose NCI protocol, which is described in more detail at https://dtp.cancer.gov/discovery_development/nci-60/default.htm.
Compounds with GIPRCNT values below 10 were considered active. Activity score was based on GIPRCNT using the following formula: […]
Score is 0 for GIPRCNT values of 100 or above, 50 for GIPRCNT values of 0, and 100 for GIPRCNT values of -100.

SMILES | growth [%]
CS/C(=C\c1ccc(C(=O)c2ccc(C)cc2)n1C)S(C)=O (stereo not given) | 98

same assay, conditions: 10 µM unless noted

SMILES | growth
S=c1ccc2ccccc2[nH]1 | 96.8% and 96.2%
CCN(CC)C(CC(=O)c1ccccc1)C(=O)c1ccccc1 (stereo not given) | 107%
O=C1C2=C(Nc3cc(Cl)ccc3N2)OC1c1c[nH]c2ccc(COc3ccccc3)cc12 (stereo not given) | 64.7%
Nc1ccccc1SC(CC(=O)c1ccccc1)c1cccc([N+](=O)[O-])c1 (stereo not given) | 113% and 96.1%
OC(CC(c1ccccc1)c1cccc2ccccc12)(c1ccccc1)c1ccccc1 (stereo not given) | 97.5% and 105%
CCOC(=O)c1ccncc1 | 106%
COc1cc2c(cc1O)C(=O)CCCC2 | 102%
O=C(O)COc1ccccc1F | 106%
O=C(O)c1ccc2c3ccc(C(=O)O)c4c(C(=O)O)ccc(c5ccc(C(=O)O)c1c25)c43 | 100%
C/C(=C\c1ccccc1)C(O)C(=O)c1nc2ccc([N+](=O)[O-])cc2[nH]c1=O (stereo not given) | 90.3%
CCN(CC)Cc1cc2[nH]c3c4ccc(Cl)cc4ncc3c2cc1OC | 93.2% and 87.2%
CCOP(C)(=O)/C(Cc1ccc(OC)c(OC)c1)=N\O (stereo not given) | 90.5%
CC(=O)Oc1cc(C(C)C)c(OCCN(C)C)cc1C | 102% and 105%
COc1ccc(CCn2cnn3c(=O)c4ccccc4nc3c2=O)cc1OC | 103% and 110%
CC1(CO)CCCC1NCCNC1CCCC1(C)CO (stereo not given) | 139% and 98.2%
O=C1C=CC(n2cc(F)c(=O)[nH]c2=O)O1 (stereo not given) | 67.4%
COC(=O)c1nc(N)nc(C(=O)OC)c1C(=O)c1ccc(F)cc1 | 108%
C=CCN1C(=O)c2ccccc2C1=O | 102%
O=C(O)C#Cc1ccc(Cl)cc1 | 111%

SMILES | growth
COCCCNC1=C(C#N)C(=O)NC(c2cccs2)S1 (stereo not given) | 95.4%
CCOc1ccc(/C=C\C(=O)O)cc1 | 107%
CC(NC(=O)CCl)c1ccccc1 (stereo not given) | 106%
CCOC(=O)CN1CCC(C(=O)OCC)CC1 | 124%
COc1cc(Cl)ccc1C | 85.6%
CC(=O)c1cccc(OC(=O)c2ccccc2)c1 | 136%
Cc1ccc([N+](=O)[O-])cc1Br | 111%
S=c1nn[nH]n1C1CCCCC1 | 102%
O=C1c2ccccc2CN1c1ccccc1 | 107%
S=c1nc[nH]c2nc[nH]c12 | 33% [50 µM]
COCCNC(C)=O | 108%
CSc1nc(N)c(N)c(N)n1 | 106%
Cn1c(-c2ccccc2)cc(=O)cc1-c1ccccc1 | 97%
O=C(O)c1c2c(nc3ccccc13)Cc1ccccc1-2 | 119% and 87.4%
Cc1ccc2cccc([N+](=O)[O-])c2n1 | 110% and 90.5%
C/C=C(/C(=O)NC(N)=O)C(C)C | 109%
O=COCCCc1ccccc1 | 104%
CCOP(=O)(OCC)/C(C#N)=C/c1c(C)[nH]c2ccccc12 | 107%
CCCC(=O)OCC(COC(=O)CCC)OC(=O)CCC | 93.9%

same assay, conditions: 100 µM

SMILES | growth [%]
CS/C(=C\c1ccc(C(=O)c2ccc(C)cc2)n1C)S(C)=O (stereo not given) | 103
